Reference: PubChem BioAssay AID1159580 (chemical genetic matrix, 2015)
Values joined by “and” are separate entries in the source; they are usually repeats but may differ in a detail not shown here. Equal values may be shown once. Among all 5,500 compounds or so, about 2,000 (36%) were called active. Not shown: some 18% with an inconclusive outcome. No stated cut-off is given here; in the data, active means normalized growth mostly below about 0.91 (no sharp cut-off); inconclusive means no clear call, values can overlap the other calls; inactive means mostly above about 0.92. This is one part of the list.

Assay: chemical genetic growth profiling, strain panel (AID 1159580);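 further: tested at 20 µM; growth read once vehicle control cultures reached saturation at 30 °C; 1 = growth at the plate median or of vehicle wells; lower values mean less growth of the strain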
Details: S. cerevisiae deletion strains, growth OD

Measured: normalized growth

NS(=O)(=O)c1cc2c(cc1Cl)NC=NS2(=O)=O
inactive: locus YAL013W, strain DEP1, active compounds read low 1 | locus YAL021C, strain ccr4, active compounds read low 0.984 | locus YAL026C, strain drs2, active compounds read low 1.01 | locus YAL030W, strain snc1, active compounds read low 1 | locus YAL040C, strain CLN3, active compounds read low 1 | locus YBL061C, strain skt5, active compounds read low 1 | locus YBR009C, strain hhf1, active compounds read low 0.983 | locus YBR021W, strain FUR4, active compounds read low 1 | locus YBR023C, strain chs3, active compounds read low 1 | locus YBR171W, strain sec66, active compounds read low 1 | locus YBR229C, strain ROT2, active compounds read low 1 | locus YBR231C, strain swc5, active compounds read low 0.973 | locus YBR279W, strain paf1, active compounds read low 0.997 | locus YCL011C, strain gbp2, active compounds read low 1 | locus YCL016C, strain dcc1, active compounds read low 0.999 | locus YCL029C, strain bik1, active compounds read low 0.997 | locus YCL061C, strain MRC1 (second series), active compounds read low 1 | locus YCL061C, strain MRC1, active compounds read low 1.01 | locus YCL069W, strain vba3, active compounds read low 1.01 | locus YCR088W, strain abp1, active compounds read low 0.995 | locus YDL005C, strain med2, active compounds read low 0.997 | locus YDL035C, strain GPR1, active compounds read low 1.02 | locus YDL040C, strain nat1, active compounds read low 1 | locus YDL074C, strain BRE1, active compounds read low 1.01 | locus YDL101C, strain DUN1, active compounds read low 1.01 | locus YDL134C, strain PPH21, active compounds read low 1 | locus YDL185W, strain tfp1, active compounds read low 0.974 | locus YDL192W, strain arf1, active compounds read low 1 | locus YDR001C, strain nth1, active compounds read low 1.03 | locus YDR069C, strain doa4, active compounds read low 1 | locus YDR101C, strain arx1, active compounds read low 0.996 | locus YDR137W, strain rgp1, active compounds read low 0.999 | locus YDR150W, strain NUM1, active compounds read low 1.01 | locus YDR159W, strain sac3, active compounds read low 1 | locus YDR162C, strain NBP2, active compounds read low 1.02 | locus YDR195W, strain ref2 0.93 | locus YDR297W, strain sur2, active compounds read low 1 | locus YDR318W, strain mcm21, active compounds read low 1 | locus YDR334W, strain swr1, active compounds read low 1 | locus YDR335W, strain msn5, active compounds read low 1.02 | locus YDR388W, active compounds read low 0.997 | locus YDR392W, strain spt3, active compounds read low 1 | locus YDR502C, strain sam2, active compounds read low 1.01 | locus YEL003W, strain gim4, active compounds read low 0.99 | locus YEL037C, strain rad23, active compounds read low 0.999 | locus YEL061C, strain CIN8 (second series), active compounds read low 1.02 | locus YEL061C, strain CIN8, active compounds read low 1 | locus YER002W, strain NOP16, active compounds read low 0.975 | locus YER015W, strain faa2, active compounds read low 1.01 | locus YER016W, strain bim1, active compounds read low 1.01 | locus YER110C, active compounds read low 0.986 | locus YER111C, strain swi4, active compounds read low 0.99 | locus YER155C, strain BEM2 (second series), active compounds read low 0.963 | locus YER155C, strain BEM2, active compounds read low 1 | locus YER167W, strain BCK2, active compounds read low 1.03 | locus YFR010W, strain ubp6, active compounds read low 1.02 | locus YGL078C, strain dbp3, active compounds read low 1 | locus YGL086W, strain mad1, active compounds read low 1 | locus YGL167C, strain pmr1, active compounds read low 0.993 | locus YGL173C, strain kem1, active compounds read low 0.989 | locus YGL227W, strain vid30, active compounds read low 0.988 | locus YGL240W, strain doc1, active compounds read low 0.988 | locus YGL248W, strain PDE1, active compounds read low 1.01 | locus YGL253W, strain hxk2, active compounds read low 1.03 | locus YGR078C, strain PAC10, active compounds read low 1.01 | locus YGR135W, strain pre9, active compounds read low 0.998 | locus YGR229C, strain SMI1, active compounds read low 1.02 | locus YGR252W, strain gcn5, active compounds read low 1.02 | locus YHR013C, strain ard1, active compounds read low 0.966 | locus YHR027C, strain rpn1, active compounds read low 1 | locus YHR030C, strain SLT2, active compounds read low 1.01 and 0.954 | locus YHR079C, strain IRE1 (second series), active compounds read low 1 | locus YHR079C, strain IRE1, active compounds read low 0.965 | locus YHR094C, strain hxt1, active compounds read low 0.995 | locus YHR129C, strain ARP1, active compounds read low 1 | locus YHR142W, strain chs7, active compounds read low 1.02 | locus YHR200W, strain rpn10, active compounds read low 0.993 | locus YIL066C, strain RNR3, active compounds read low 1.02 | locus YIL073C, strain SPO22, active compounds read low 1.03 | locus YIL125W, strain kgd1, active compounds read low 1 | locus YIR030C, strain dcg1, active compounds read low 0.99 | locus YJL092W, strain hpr5, active compounds read low 1.01 | locus YJL095W, strain BCK1 (second series), active compounds read low 1 | locus YJL095W, strain BCK1, active compounds read low 1.02 and 0.975 | locus YJL115W, strain asf1, active compounds read low 1.01 | locus YJL129C, strain trk1, active compounds read low 1.02 | locus YJL134W, strain LCB3, active compounds read low 1 | locus YJL154C, strain vps35, active compounds read low 0.989 | locus YJL164C, strain tpk1, active compounds read low 1 | locus YJL166W, strain qcr8, active compounds read low 0.985 | locus YJL168C, strain set2, active compounds read low 0.995 | locus YJL187C, strain SWE1 (second series), active compounds read low 1.03 | locus YJL187C, strain SWE1, active compounds read low 1.01 | locus YJR043C, strain POL32, active compounds read low 0.996 | locus YJR066W, strain TOR1, active compounds read low 0.973
